Bioassay records deposited in PubChem by several laboratories.
Most compounds without a hit are left out; they make up all but 32% or so of the library.
PostGolgi ctrl = yeast control strain growth, post-Golgi counter-screen; efflux-deficient yeast background strain, growth absorbance A615, 16 h; inhibition, % at 10 µM; 5% of 98,000 active
CYP2C19 act = activators of human cytochrome P450 2C19. P33261. recombinant CYP2C19, luciferin-H EGE luminescence; active compounds read high; 0 = fully inhibited enzyme, 1 = untreated enzyme. activation factor at 5 µM. 96,000 tested, under 10 active. AID 1025;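 active = activation factor of at least 2 at 5 µM in the primary screen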;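 also: 0 = wells with 2.5 mM tranylcypromine and 1 = vehicle-only wells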
CYP2C9 act = activators of human CYP2C9 | P11712 | recombinant CYP2C9, luciferin-H conversion, luminescence; active compounds read high; factor 1 = untreated enzyme, 0 = blocked | activation factor at 5 µM | 1.4% of 96,000 active | AID 1024;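 active = activation factor of 2 or more for CYP2C9 at a 5 µM dose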;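 also: 0 = sulfaphenazole-blocked wells and 1 = vehicle-only wells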
Target sequence (P11712 whole entry, looked up): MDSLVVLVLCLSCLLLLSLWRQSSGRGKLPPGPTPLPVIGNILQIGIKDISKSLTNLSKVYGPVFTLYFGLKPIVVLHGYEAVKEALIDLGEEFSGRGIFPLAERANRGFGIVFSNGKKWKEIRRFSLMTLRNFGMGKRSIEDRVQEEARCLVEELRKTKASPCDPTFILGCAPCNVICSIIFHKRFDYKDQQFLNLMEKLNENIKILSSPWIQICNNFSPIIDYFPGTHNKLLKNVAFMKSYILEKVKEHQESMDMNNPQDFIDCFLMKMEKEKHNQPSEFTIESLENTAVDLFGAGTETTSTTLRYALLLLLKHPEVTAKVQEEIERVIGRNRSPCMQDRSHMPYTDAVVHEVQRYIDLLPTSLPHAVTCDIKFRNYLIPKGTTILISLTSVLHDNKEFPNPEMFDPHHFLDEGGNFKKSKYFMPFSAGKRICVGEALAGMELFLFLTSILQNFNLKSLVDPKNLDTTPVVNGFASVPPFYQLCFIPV
CYP2C19 inh = human CYP2C19 inhibition | P33261 | CYP2C19 Supersomes, luciferin-H EGE luminescence, 30 min | inhibition, % at 5 µM | 21% of 96,000 active;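 active = CYP2C19 inhibition above a set limit at 5 µM in the primary screen, cut at about 50% in these data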;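 also: plate controls were negative control wells for no effect and 2.5 mM tranylcypromine positive control for full effect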
PostGolgi yeast = growth inhibition of a yeast mutant, post-Golgi transport screen | post-Golgi transport phenotypic cell assay | inhibition, % at 10 µM | 0.9% of 98,000 active | AID 739;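 also: yeast cells grown in 1536-well plates; yeast grown about 18 h at 30C before absorbance read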
CYP2C9 inhib = inhibitors of human CYP2C9; inhibition, % at 5 µM; CYP2C9 Supersomes, luciferin-H conversion, luminescence; P11712; 20% of 96,000 active; AID 777;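 active = blocking of liver enzyme CYP2C9 beyond about 50% at 5 µM, limit read from the data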
* = called active by the depositor; · = no result shown. Rule as the data show it, unless noted: active = inhibition above about 30%; inactive = the rest.

SMILES	PostGolgi ctrl	CYP2C19 act	CYP2C9 act	CYP2C19 inh	PostGolgi yeast	CYP2C9 inhib
CCCNC(=O)C(=O)NCCC1=CCCCC1	2.6	0.5	0.9	54.4*	0.6	10.5
CCC(CC)COC(=O)C(C#N)c1nc2ccccc2nc1N1CCOCC1 (stereo unspecified)	28.3	0.4	0.5	56.1*	2.9	47.8
Cn1c(CN2CCN(CC#N)CC2)c(C#N)c2ccccc21	-4.0	0.5	2.9*	48.2	-7.5	-188.5
COc1ccc(NC(=O)CCc2c(C)nc3nc(C)nn3c2C)cc1	5.7	1	1	-4.5	1.1	0.0
O=C(CSc1ncn[nH]1)Nc1nc(-c2ccccc2)ns1	-5.9	0.2	0.2	78.2*	0.5	79.0*
Cc1cc(=O)oc(C)c1C(=O)N1CCN(C)CC1	4.1	1.1	1.1	-13.3	-6.4	-8.3
COCCNC(=O)c1onc(CSc2cccc(Cl)c2)c1C(=O)O	-4.6	1.2	0.9	-15.8	7.3	13.7
CCCCN(C)C1=Nc2cccc3cccc1c23	3.4	0.9	1.1	9.5	-5.6	-6.2
Cc1cc(C)cc(N(CCC#N)C(=O)CSc2nc3nc(C)cc(C)n3n2)c1	8.1	1	0.8	-2.8	4.8	21.0
O=C(Nc1nc2ccccc2n1CCOc1ccc(Cl)cc1)c1ccco1	48.8*	1	0.9	2.5	6.6	9.7
COc1cccc(OCc2nnc(SCC(=O)NCc3ccco3)n2CCc2ccccc2)c1	6.6	0.1	0.1	88.1*	1.6	90.8*
S=C(c1ccccc1)N(c1ccccc1)c1ccccc1	7.9	0.1	0.7	93.9*	0.5	30.6
CCOC(=O)c1c(C)sc2c1N(C(=O)CCl)c1cc(Cl)ccc1S2	78.4*	0.7	0.6	34.3	8.7	43.9
CC(C)(C)c1ccc(S(=O)(=O)N2CCCC2C(=O)NC2=NCCS2)cc1 (stereo unspecified)	1.3	0.9	0.2	8.3	-1.1	75.6*
CC(Sc1ccccc1)C(=O)Nc1ccc(S(=O)(=O)N2CCOCC2)cc1 (stereo unspecified)	6.7	0.9	0.7	8.5	-8.1	28.1
Cc1ccc2cc(C(c3nnnn3Cc3ccccc3)N3CCc4ccccc43)c(=O)[nH]c2c1 (stereo unspecified)	5.8	0.9	0.7	9.9	2.4	29.5
CC(C)C1CC(O)(C2(O)CCCCC2)ON1 (stereo unspecified)	28.1	1.1	1.1	-13.3	1.1	-7.1
C=CCOC(=O)C1=C(C)N=C2SCCC(=O)N2C1c1cccs1 (stereo unspecified)	22.0	0.6	0.9	43.4	-0.9	14.2
O=C(c1coc2ccc(O)c(CN3CCOCC3)c12)C1CC1	15.6	0.7	0.9	27.8	1.1	11.9
CCC(C)(C)NC(=O)C(c1ccc(F)cc1)N(Cc1ccco1)C(=O)c1cnccn1 (stereo unspecified)	4.2	1.1	1.1	-5.7	-4.9	-8.8
COC(=O)c1sccc1NC(=S)N1CCCCC1C (stereo unspecified)	22.0	0.4	0.8	62.8*	-14.9	22.0
CCCCNC(=O)c1ccccc1NS(=O)(=O)c1ccc2c(c1)OCCO2	23.6	0.7	1.1	29.1	3.2	-14.3
Cc1ccc(NC(=O)CSC2=C(C#N)C(c3ccc4c(c3)OCO4)C3=C(CCCC3=O)N2)c(C)c1 (stereo unspecified)	7.1	0.1	0.1	87.6*	1.9	93.4*
O=C(Nc1ccc2c(c1)OCO2)C1CCN(S(=O)(=O)Cc2ccccc2)CC1	1.5	0.5	0.4	46.1	2.5	55.2*
COc1cccc2cc(C(=O)N3CCc4ccccc4C3)c(=O)oc12	-3.3	0.7	2*	26.7	3.6	-97.3
SMILES	PostGolgi ctrl	CYP2C19 act	CYP2C9 act	CYP2C19 inh	PostGolgi yeast	CYP2C9 inhib
COc1cc(CNC(=O)OCC(C)C)cc(OC)c1OC	20.1	0.7	0.8	30.6	-1.7	15.2
COc1ccc(CCNC(=O)CSc2nncn2N)cc1OC	2.2	0.9	0.9	9.7	22.7	8.0
CC(C)OC(=O)CSc1nc2ccccc2s1	0.6	0.8	0.9	19.8	7.1	7.5
CCCc1nc(N2CCOCC2)c2sc(=S)n(-c3ccccc3)c2n1	-1.4	0.9	0.7	7.1	-3.6	27.0
CC(=O)c1ccc(NS(=O)(=O)c2ccccc2)cc1	27.3	0.4	0.2	61.1*	1.1	78.7*
NC(=O)C(c1ccccc1)c1ncc(C(F)(F)F)cc1Cl (stereo unspecified)	2.8	0.8	0.7	17.5	10.1	30.4
